aSyn UTR act: Activators via SNCA 5'UTR binding, MLPCN; activity score, % (tested at 7.5 µM), hits read low; 300,000 tested, 7.1% active; alpha-synuclein 5'UTR reporter, activators screen; AID 1814; in the data active = activity score below about -60%
Numbers without * were called inactive. These entries were drawn from the full list.

SMILES	aSyn UTR act
CCN(CCn1cccn1)Cc1cn[nH]c1-c1ccc(-c2ccccc2)cc1	-66.9*
Clc1ccc(Nc2ccc(NCc3ccccc3)nn2)cc1	-72.4*
N/C(=N\OC(=O)c1ccc(Cl)cc1Cl)c1ccncc1	-112.0*
CCNC(=O)CCCOc1ccc(Cl)cc1Cl	-82.5*
O=C(Cc1ccccc1)NC(=S)Nc1ccc2oc(-c3ccccc3)nc2c1	-105.7*
Cc1nnsc1S(=O)c1ccc(Cl)cc1 (stereo not drawn)	-99.0*
COc1cccc(Nc2nnc(SCC3CCCCO3)s2)c1 (stereo not drawn)	-76.3*
[O-]/C(=C(\C(=S)Nc1cccc2ccccc12)[n+]1ccccc1)c1ccc(Cl)s1	-63.3*
Nc1ccc(-c2cc3ccccc3oc2=O)cc1	106.4
COc1cc2c(cc1NC(=O)c1cccc([N+](=O)[O-])c1)oc1ccccc12	80.9
Oc1ccc(-c2csc(Nc3ncccn3)n2)cc1	-153.7*
CCOc1cccc(/C=N/NC(=S)Nc2cc(S(=O)(=O)N3CCOCC3)ccc2N2CCOCC2)c1O	80.8
Cc1ccc(NC(=O)C2OCCc3ccccc32)cc1C (stereo not drawn)	-61.6*
COC(=O)c1ccc(COn2nnc3ccccc32)cc1	-130.4*
CCc1ccc2oc(-c3cccc(NC(=O)c4cccnc4)c3)nc2c1	-166.8*
CC(=O)c1sc2c(c1OC(=O)c1ccc(Cl)cc1Cl)c(=O)n(-c1ccccc1)c(=S)n2-c1ccccc1	100.6
OCCN=C1CCCc2c1[nH]c1ccc(Br)cc21	62.2
Cc1ccc(C(=O)N/N=C2\CCCc3ccccc32)c(C)c1	-160.6*
O=C(/C=C/c1nc2ccccc2s1)N1CCCCCC1	-107.1*
COC(=O)c1c(-c2ccccc2)csc1NC(=O)c1c(-c2ccccc2)noc1C	65.4
O=c1cc(Cl)[nH]c(=O)n1CCNc1ncc(C(F)(F)F)cc1Cl	-106.2*
CCCCn1c(-c2ccccc2)cnc1SCC(=O)NCCc1ccc(OC)c(OC)c1	-135.8*
COc1ccc(Oc2ncnc3sccc23)cc1	-95.1*
c1ccc(CCn2nnc3ccccc32)cc1	-137.9*
CC1CCCC(C)N1C(=O)CSc1nnc(-c2cccs2)o1 (stereo not drawn)	-81.9*
SMILES	aSyn UTR act
Cc1cc(C)n(-c2nc3c(c(=O)[nH]c(=O)n3C)n2CC(O)COc2ccc(Cl)cc2Cl)n1 (stereo not drawn)	73.2
COc1ccccc1C(=O)Nc1sc2c(c1C(N)=O)CCCC2	-82.7*
CCOC(=O)CSc1nc2cc(OCC)ccc2cc1C#N	-209.5*
CCOc1ccc2nc(-c3cc(NC(C)=O)ccc3O)sc2c1	-161.3*
CN1CCCC1CCNc1ccc2sc3ccccc3c(=O)c2c1 (stereo not drawn)	-114.0*
O=[N+]([O-])c1ccc(N2CCN(c3ccccc3)CC2)nc1	-75.7*
O=C(NC(=S)N1CCCCC1)c1csc([N+](=O)[O-])c1	-87.1*
COC(=O)C(Cc1ccc(OC(=O)c2ccc(C)cc2)cc1)N1Cc2ccccc2C1=O (stereo not drawn)	-66.7*
Cc1ccc(-c2nnc(SCC(=O)N3CCCC3)o2)cc1	-104.1*
O=C(Cc1cc2ccccc2o1)NCc1ccc(F)cc1	-78.7*
CC(=O)c1c(C)[nH]c(C(=O)Nc2ccc(C)cn2)c1C	84.9
CCOc1cccc(C(=O)NC(=S)Nc2ccc(N3CCN(CC)CC3)cc2)c1	-80.3*
COc1ccc(NC(=O)Nc2cccc(C)n2)cc1	-201.2*
O=C(Nc1ccc2c(c1)CCC2)c1cc2ccccc2o1	-188.1*
CC(=O)N1N=C(c2ccc(C)cc2)OC1c1ccc(C)cc1 (stereo not drawn)	-129.0*
COc1ccc(NC(=S)c2ccccc2)cc1	-147.7*
O=C(COc1ccc(F)cc1)N1CCC(c2ccccc2)C1 (stereo not drawn)	-134.3*
Cc1cc(=O)[nH]c(N=N/C(=N/Nc2ccccc2C)c2ccccc2)n1	81.6
Cc1ccc(Nc2nc(Nc3ccc(C)cc3)nc(SC3=NCCS3)n2)cc1	-94.6*
S=C(NCC1CCCO1)Nc1ccc(Cl)cc1 (stereo not drawn)	-72.2*
CC(C)OC(=O)c1cc2ccccc2[nH]1	-84.5*
O=[N+]([O-])c1ccccc1N/N=C/c1c[nH]c2ccccc12	-105.5*
O=C(O)c1ccc(-c2nnc(-c3ccccc3)o2)cc1	-78.1*
O=[N+]([O-])c1ccc(/C=N/N2CCCCC2)cc1	-127.6*
Cc1ccc2nc(NC(=O)CCCC(=O)O)sc2c1	102.2
SMILES	aSyn UTR act
Cc1ccc(OCC(=O)c2cc(C)n(CC(F)(F)F)c2C)c([N+](=O)[O-])n1	-72.3*
Cc1ccn2cc(-c3cccc(NC(=O)c4cccs4)c3)nc2c1	-85.2*
O=C(CCCCN1CCCCC1)c1ccc2c(c1)Cc1ccccc1-2	-64.6*
CNc1nnc(-c2cc3ccccc3oc2=O)s1	-78.2*
Cc1ccc(Nc2nc3ccccc3[nH]2)nc1	-219.9*
CCCC(=O)NC(c1ccc(OC)cc1)c1ccc2cccnc2c1O (stereo not drawn)	129.2
Cn1ccs/c1=N\C(=O)Nc1cccc(C(F)(F)F)c1	-109.2*
COc1cc(OC)cc(C(=O)O/N=C(\N)c2cccc(C)c2)c1	-81.4*
COc1ccc(NC(=O)CSc2ccccc2)c(OC)c1	-100.5*
CC1=NC(=O)C(N=Nc2ccccc2)N1c1ccccc1 (stereo not drawn)	-109.4*
Cc1nc(C#N)c(N/N=C/c2cccc(Cl)c2)o1	-126.4*
CCN(CC)c1cc(C)c2cc(NC(=O)c3cccs3)ccc2n1	-64.5*
CCc1ccc(NC(=O)c2[nH]c(C)c(C(C)=O)c2C)cc1	-222.9*
O=C(CSc1nc2ccccc2o1)Nc1ccc(N2CCOCC2)c(Cl)c1	-164.9*
COc1ccc(NN=Nc2ccc([N+](=O)[O-])cc2)cc1	-239.6*
O=C(NCc1ccc2c(c1)OCO2)c1ccccc1Cl	-99.6*
Clc1ccc(/C=N\Nc2ccccc2)cc1	-66.6*
Cn1ncc2cc(NC(=S)NC(=O)c3ccccc3)ccc21	-201.1*
Cc1ccc(C(=O)Nc2ccc3c(c2)CCC3)o1	-134.4*
CC(C)c1ccc2oc(-c3cc(N)ccc3O)nc2c1	-95.4*
O=S(=O)(c1cccc(-c2nnc(SCc3nc4ccccc4s3)o2)c1)N1CCOCC1	-186.6*
CC(=O)Nc1sc(N/N=C\c2ccccc2)nc1-c1cccs1	-113.9*
Cc1ccccc1NC(=O)CSc1nc2ccccc2o1	-157.9*
COc1cnn(-c2ccc(Br)cc2)c(=O)c1SCc1ccccc1	-70.7*
CC(Oc1ccccc1)C(=O)NC1=NCCS1 (stereo not drawn)	-108.2*
SMILES	aSyn UTR act
CC(=O)Nc1cccc(-n2nnc(SCC(=O)c3ccccc3)n2)c1	-121.3*
O=C(Nc1ccc2c(c1)OCO2)c1ccc(Br)o1	-255.7*
c1ccc(OCc2nc3ccccc3s2)cc1	-122.9*
Cc1cc(C)cc(NC(=O)N2CCc3ccccc3C2)c1	-111.3*
COC(=O)c1[nH]c2ccc(Br)cc2c1NC(=O)CN1CCN(C2CCCCC2)CC1	75.1
Cc1nnc(NC(=O)c2c(F)c(F)c(F)c(F)c2F)s1	-73.0*
Cc1nc2c(-c3ccc(F)cc3)cnn2c2c1CCC2	-86.6*
Cc1ccc(N(C)S(=O)(=O)c2ccc(-c3cnc(C4CC4)o3)cc2)cc1	83.9
CCN(CC)S(=O)(=O)c1cccc(C(=O)NCCc2ccccc2)c1	-159.0*
COc1ccc(-c2nc(C#N)c(NCCc3ccccc3)o2)cc1OC	-142.4*
c1ccc(SCc2nc(-c3ccccn3)no2)cc1	-145.9*
COc1cccc(N=Nc2c(C)[nH]n(-c3ccccc3)c2=O)c1	-145.1*
